The source of these data is paper PMC5540273 (PLoS ONE, 2017).

Test systems include PIP5K1A; PIP5K1C; PIP5K2B; PKMYT1; PKN1; PKN2; PLK1; PLK2; PLK3; PLK4; PRKCD; PRKCE; PRKCH; PRKCI; PRKCQ; PRKD1; PRKD2.
What all share (conditions): concentration: 1 μM, replicates: in singlicate; n = 1
For another test, the system named is T1, PIP5K2C.
T1 construct: gene PIP4K2C

Another test deals with T2, PKAC-alpha.
T2 construct: gene PRKACA

A further test relates to T3, PKAC-beta.
T3 construct: gene PRKACB
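Further: KINOMEscan kinase panel screen.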

For `Cl.Cl.NCC(NCc1ccc(-c2ccnc3[nH]ccc23)s1)c1ccccc1` (centres unmarked) [GSK1321565], the “%Inh” value in the test on PIP5K1A was 71%; in the test with PIP5K1C it was 63%; in the test with PIP5K2B it was 45%; with PIP5K2C it was 39%; in the test with PKAC-alpha, 97.9%; in the test with PKAC-beta, 94.9%. Moreover, the “%Inh” value with PKMYT1 stood at 0%; in the test on PKN1, 30%; in the test on PKN2 it was 64%; in the test with PLK1 it was 0%; in the test on PLK2, 5%; in the test on PLK3, 0%. The “%Inh” value in the test with PLK4 was 49%; in the test with PRKCD it was 91.1%; in the test with PRKCE it was 84%; in the test on PRKCH it was 85%; in the test with PRKCI, 0%; with PRKCQ, 55%. For the same compound, the “%Inh” value came to 0% with PRKD1 and 21% in the test on PRKD2.
Take `Cn1cc(-c2ccc3c(c2)CCN3C(=O)Cc2cccc(F)c2)c2c(N)ncnc21` [GSK2603358]: the “%Inh” value in the test with PIP5K1A is 0%; in the test with PIP5K1C, 56%; with PIP5K2B it was 0%; with PIP5K2C, 38%; in the test with PKAC-alpha, 0%; in the test with PKAC-beta, 0%. Moreover, the “%Inh” value stood at 0% in the test with PKMYT1; 0% in the test on PKN1; 0% in the test with PKN2; 0% with PLK1; 0% in the test with PLK2; 6% in the test on PLK3. Besides, the “%Inh” value in the test with PLK4 is 0%; in the test with PRKCD, 0%; with PRKCE, 14%; with PRKCH it was 24%; in the test with PRKCI, 30%; in the test with PRKCQ, 0%. In addition, the “%Inh” value in the test on PRKD1 and with PRKD2 was 0% each time.
`C[C@@H](Oc1cc(-n2cnc3cc(-c4ccnc(NCCS(C)(=O)=O)c4)ccc32)sc1C(N)=O)c1ccccc1Cl` [GSK907232]: the “%Inh” value came out at 5% in the test with PIP5K1A; 14% with PIP5K1C; 47% with PIP5K2B; 30% in the test on PIP5K2C; 0% with PKAC-alpha; 0% with PKAC-beta. In addition, the “%Inh” value in the test on PKMYT1 worked out at 5%; in the test on PKN1 it was 35%; in the test with PKN2, 0%; in the test with PLK1, 100%; in the test with PLK2, 99.2%; in the test with PLK3, 99.4%. Also, the “%Inh” value in the test with PLK4 was determined as 32%; with PRKCD, 11%; with PRKCE, 3%; in the test with PRKCH, 0%; in the test with PRKCI, 9%; in the test on PRKCQ, 31%. Also, the “%Inh” value in the test on PRKD1 and in the test on PRKD2 was 0% throughout.
For the compound `O=C(O)C(F)(F)F.O=C(O)C(F)(F)F.O=c1[nH]ccc2nc(N[C@@H]3CCCNC3)nc(Nc3ccc(S(=O)(=O)N4CCOCC4)cc3)c12` [GSK2177277], the “%Inh” value in the test with PIP5K1A amounted to 72%; in the test on PIP5K1C it was 76%; in the test with PIP5K2B it was 94.4%; in the test with PIP5K2C, 89%; in the test with PKAC-alpha it was 82%; in the test with PKAC-beta it was 86%. The “%Inh” value with PKMYT1 came to 0%; in the test with PKN1 it was 85%; with PKN2, 96.1%; with PLK1 it was 38%; in the test with PLK2, 10%; with PLK3 it was 0%. For the same compound, the “%Inh” value in the test with PLK4 worked out at 98.7%; in the test on PRKCD, 99.8%; in the test with PRKCE it was 99.9%; with PRKCH it was 99%; in the test with PRKCI it was 95.3%; with PRKCQ it was 99.2%. Also, the “%Inh” value in the test on PRKD1 was determined as 94.8%; in the test with PRKD2, 99.1%.
`CC(=O)Nc1nc2cnc(Nc3cc(NC(=O)c4cccc(C5(C#N)CC5)c4Cl)ccc3C)nc2s1`: the “%Inh” value is listed as 8% with PIP5K1A; 4% with PIP5K1C; 46% in the test with PIP5K2B; 0% in the test with PIP5K2C; 0% with PKAC-alpha; 0% in the test with PKAC-beta. Further, the “%Inh” value with PKMYT1 worked out at 0%; in the test on PKN1, 0%; with PKN2, 0%; in the test with PLK1, 0%; in the test on PLK2 it was 4%; with PLK3, 0%. Moreover, the “%Inh” value is listed as 0% in the test on PLK4; 29% in the test with PRKCD; 0% with PRKCE; 0% with PRKCH; 0% with PRKCI; 39% with PRKCQ. Besides, the entries for the “%Inh” value in the test with PRKD1 and in the test on PRKD2 were 0% and 4%, respectively.
As to `O=C(NC1CCN(c2ccnc(Nc3ccc(F)cc3)n2)C1)c1cc2ccccc2s1` (centres unmarked) [GSK1379716], the “%Inh” value is listed as 7% in the test with PIP5K1A; 60% in the test on PIP5K1C; 0% in the test with PIP5K2B; 42% in the test with PIP5K2C; 0% with PKAC-alpha; 0% in the test on PKAC-beta. Besides, the “%Inh” value is listed as 6% in the test with PKMYT1; 0% with PKN1; 0% with PKN2; 7% with PLK1; 0% with PLK2; 0% in the test on PLK3. Moreover, the “%Inh” value is reported as 1% with PLK4; 0% in the test with PRKCD; 2% with PRKCE; 30% in the test on PRKCH; 15% with PRKCI; 16% with PRKCQ. Besides, the “%Inh” value with PRKD1 amounted to 21%; with PRKD2, 28%.
With `COc1cc(Nc2nccc(N3CCC(NC(=O)Nc4cccc(C(C)=O)c4)C3)n2)cc(OC)c1OC` (centres unmarked) [GSK1379753], the “%Inh” value came to 0% in the test with PIP5K1A; 46% in the test on PIP5K1C; 5% in the test on PIP5K2B; 86% in the test on PIP5K2C; 0% with PKAC-alpha; 0% in the test with PKAC-beta. In addition, the “%Inh” value in the test with PKMYT1, in the test with PKN1, with PKN2, in the test with PLK1, in the test with PLK2 and in the test with PLK3 was 0% each time. The “%Inh” value was found to be 54% in the test with PLK4; 5% in the test on PRKCD; 0% with PRKCE; 0% in the test on PRKCH; 25% with PRKCI; 0% in the test with PRKCQ. For the same compound, the “%Inh” value with PRKD1 and in the test with PRKD2 was 0% each time.
Consider `CCc1ccc(-c2ccc3c(c2)-c2c(cnn2C)S(=O)(=O)N3C)cc1`, for which the “%Inh” value with PIP5K1A is on record as 0%; in the test on PIP5K1C, 24%; with PIP5K2B, 0%; with PIP5K2C, 77%; with PKAC-alpha it was 0%; with PKAC-beta, 12%. Moreover, the “%Inh” value in the test with PKMYT1 is recorded as 30%; in the test with PKN1, 2%; in the test on PKN2, 0%; in the test on PLK1, 0%; in the test with PLK2 it was 4%; with PLK3, 2%. The “%Inh” value with PLK4 was determined as 14%; in the test on PRKCD, 0%; in the test with PRKCE, 17%; with PRKCH, 0%; in the test on PRKCI, 2%; in the test with PRKCQ it was 23%. The “%Inh” value was determined as 0% with PRKD1 and 14% in the test on PRKD2.
Consider `O=C(Nc1cccc(-c2nn3ccccc3c2-c2ccnc(Nc3cccc(C(F)(F)F)c3)n2)c1)c1c(F)cccc1F` [GSK292658], for which the “%Inh” value in the test on PIP5K1A was 0%; in the test with PIP5K1C, 0%; in the test with PIP5K2B it was 5%; in the test on PIP5K2C, 10%; with PKAC-alpha, 0%; in the test with PKAC-beta it was 13%. Also, the “%Inh” value in the test with PKMYT1 was determined as 0%; with PKN1, 11%; with PKN2 it was 0%; in the test on PLK1 it was 0%; in the test on PLK2, 0%; in the test with PLK3, 0%. Besides, the “%Inh” value amounted to 3% in the test on PLK4; 0% in the test with PRKCD; 0% in the test on PRKCE; 17% in the test with PRKCH; 9% in the test on PRKCI; 20% with PRKCQ. The “%Inh” value in the test on PRKD1 and with PRKD2 was 0% throughout.
Take `COc1ccc(Nc2nccc(N3CCC(NC(=O)Nc4cccc(OC)c4)C3)n2)cc1` (centres unmarked) [GSK1379742]: the “%Inh” value in the test with PIP5K1A is recorded as 0%; in the test on PIP5K1C, 44%; in the test on PIP5K2B it was 14%; in the test on PIP5K2C, 16%; in the test with PKAC-alpha, 1%; in the test with PKAC-beta it was 0%. Further, the “%Inh” value in the test with PKMYT1 turned out to be 0%; in the test on PKN1 it was 0%; with PKN2, 0%; with PLK1, 5%; in the test with PLK2, 0%; with PLK3 it was 0%. For the same compound, the “%Inh” value in the test with PLK4 was found to be 0%; in the test on PRKCD it was 1%; in the test on PRKCE it was 0%; in the test with PRKCH, 5%; with PRKCI it was 0%; in the test with PRKCQ, 0%. For the same compound, the “%Inh” value with PRKD1 stood at 3%; in the test on PRKD2, 0%.
